# Source: PubChem BioAssay AID588502 (Sanford-Burnham Center for Chemical Genomics, 2011)
# Results with a measured potency or affinity are listed apart. Values without a mark were called inactive. How the calls were made is not given here.
# Experiment: dose response, counter-screen, biochemical, fluorescence, single-stranded RNase substrate (AID 588502)
# Conditions: oligo substrate without MazF, fluorescence increase, 5 h
compound,measurement,value
CC1CCC(=NNS(=O)(=O)c2ccc([N+](=O)[O-])cc2)CC1 (stereo unspecified),EC50,> 99 µM
